Among the data in PubChem BioAssay (NCATS) are outcome values, retold here.

Each structure is given as a SMILES string. Calls of active or inactive are those of the source. The call rests on the fitted dose curve; in most records, active means well fitted activation curve with a large enough effect; inconclusive means small, poorly fitted or top-dose-only effect; inactive means flat fitted curve, though single readings scatter.

This experiment is described as follows: Confirmation and Secondary Assay for Modulators of Hemoglobin Beta Chain Splicing at IVS2 705 locus (AID 930).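 Further: HeLa cells stably expressing the EGFP-705 splicing reporter; GFP fluorescence per well restored by corrected splicing of the IVS2-705 intron in EGFP.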 To be noted: HeLa EGFP-705 splicing reporter, GFP fluorescence, 48 h; series mostly up to 46.1 µM. The procedure, abridged:
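HeLa EGFP-705 reporter; 500 cells/well, o/n 37C 5% CO2; cpd 2 d; 488 ex/500-520 em laser scan; total peak GFP intensity/well. Ref: 500 nM […] antisense PNA.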
Regarding `CC(=O)N1CCN(c2ccc(OCC3CO[C@@](Cn4ccnc4)(c4ccc(Cl)cc4Cl)O3)cc2)CC1` (stereo partly specified), the molecule was called inactive.
For `NC(=O)c1cc[n+](CC2=C(C(=O)O)N3C(=O)C(NC(=O)C(c4ccccc4)S(=O)(=O)[O-])C3SC2)cc1` (stereo unspecified) the value was “inactive”; for `CC1CC[C@@]2(C(=O)O)CC[C@]3(C)C(=CCC4[C@@]5(C)CCC(O)C(C)(C)C5CC[C@@]43C)C2C1C` (stereo partly specified), “inactive”; for `COc1cc2c(cc1OC)C1C(=O)c3c(O)cc4c(c3OC1CO2)C=CC(C)(C)O4` (stereo unspecified), “inactive”.
For `C=C1c2c(Cl)ccc(O)c2C(O)=C2C(=O)[C@]3(O)C(O)=C(C(N)=O)C(=O)C(N(C)C)C3C(O)C12` (stereo partly specified) the value was “inactive”.
For `CCOC(=O)C1=C[C@@]2(CC)CCCN3CCc4c(n1c1ccccc41)C32` (stereo partly specified) the value was “inactive”; for `CC1(C)C(=O)C=C[C@]2(C)C1CC(=O)[C@]1(C)C2CC[C@@]2(C)C(c3ccoc3)OC(=O)C3O[C@@]321` (stereo partly specified), “inactive”.
With `CN1C[C@H](C(=O)N[C@@]2(C)O[C@@]3(O)C4CCCN4C(=O)C(Cc4ccccc4)N3C2=O)C[C@H]2c3cccc4[nH]cc(c34)C[C@H]21` (stereo partly specified), the result was inactive.
Turning to `COc1cc2c(cc1OC)C1C(=O)c3c(cc4c(c3O)C=CC(C)(C)O4)OC1CO2` (stereo unspecified), the molecule was classed as inactive.
For `CC(C)CC1C(=O)N2CCCC2C2(O)O[C@@](NC(=O)C3C=C4c5cccc6[nH]c(Br)c(c56)CC4N(C)C3)(C(C)C)C(=O)N12` (stereo partly specified) the value was “inactive”; for `CC1CC2C3CC(F)C4=CC(=O)C=C[C@@]4(C)[C@@]3(F)C(O)C[C@]2(C)[C@]1(O)C(=O)COC(=O)C(C)(C)C` (stereo partly specified), “inactive”.
